Only some compounds are listed: those with a hit (about 4.6% of all), similar ones and a draw of the others.
ADAM10 inh: human ADAM10 inhibitors, primary screen, biochemical, QFRET, HTS; inhibition, % at 7 µM; Disintegrin and metalloproteinase domain-containing protein 10 (Homo sapiens), O14672; 370,000 compounds, 0.62% hits; recombinant ADAM10, EDANS/DABCYL FRET peptide cleavage, 3 h;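 active means inhibition above a per-campaign cutoff equal to the mean of compounds falling between control-based bounds plus 3 SD, cut at about 20% in these data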;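 further: 0% = DMSO wells while the 100% control is not disclosed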
ADAM17 inh: ADAM17 inhibitors, primary screen, biochemical, QFRET. AID 720648, 2013. Disintegrin and metalloproteinase domain-containing protein 17 (Homo sapiens), P78536. 370,000 compounds, 0.83% hits. inhibition, % at 6.95 µM. recombinant ADAM17, EDANS/DABCYL FRET peptide cleavage;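 active means inhibition above the mean of compounds lying between control limits plus 3 SD, set per campaign, cut at about 8.5% in these data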;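 further: 0% = DMSO-only wells as the low control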
GRIN3A LBD mod: binders of NR3A ligand-binding domain, primary screen, biophysical, differential scanning fluorimetry, uHTS; NR3A LBD differential scanning fluorimetry, Tm shift; 0% = protein alone, 100% = glycine-bound protein; Tm shift relative to glycine control, % at 25 µM; 340,000 compounds, 2.5% hits; AID 1259313, 2017;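 active means melting temperature shift of at least 10% of the positive control shift, at one fixed dose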
FAS-TE inh: FAS thioesterase domain inhibitors, primary screen, biochemical, fluorescence intensity, uHTS. inhibition, % at 15 µM. Fatty acid synthase (Homo sapiens), P49327. 360,000 compounds, 0.67% hits. recombinant FAS-TE, OMFH fluorogenic substrate, fluorescence endpoint;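 active means compounds whose normalised, plate-corrected inhibition of enzyme fluorescence in the single-dose primary screen is 50% or more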;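 further: 0% = DMSO with enzyme and 100% = substrate without enzyme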
KLK7 zymogen act: proKLK7 zymogen activators, primary screen, biochemical, fluorescence intensity; Kallikrein-7 (Homo sapiens), P49862; purified proKLK7, EDANS-DABCYL substrate fluorescence; 100% is mature enzyme control, 0% vehicle; activation, % at 7 µM; 370,000 compounds, 0.9% hits; AID 652039, 2013;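 active means activation above the mean of all tested compounds plus 3 SD, computed per campaign excluding outliers beyond control limits, cut at about 13% in these data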
Target sequence (P49862 whole entry, looked up): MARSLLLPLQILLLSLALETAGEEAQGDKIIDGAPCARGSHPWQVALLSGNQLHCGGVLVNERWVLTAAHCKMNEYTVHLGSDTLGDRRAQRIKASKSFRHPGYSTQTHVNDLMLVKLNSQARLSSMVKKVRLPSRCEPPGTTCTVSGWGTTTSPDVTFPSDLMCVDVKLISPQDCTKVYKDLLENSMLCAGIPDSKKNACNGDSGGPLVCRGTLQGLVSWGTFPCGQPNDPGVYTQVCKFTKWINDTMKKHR
ADAM10 confirm: human ADAM10 inhibitors, confirmation, biochemical, QFRET, triplicate; shares compounds with ADAM10 inh; 2,100 compounds, 1% hits; ADAM10 QFRET peptide cleavage, EDANS fluorescence; inhibition, % at 6.95 µM;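 active means inhibition above about 20% chosen separately for each screening run, limit read from the data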;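 further: 0% = DMSO wells and 100% = marimastat wells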
ADAM17 counter: ADAM17 inhibitors, counter-screen for ADAM10 exosite inhibitor project, biochemical, QFRET, high throughput. shares compounds with ADAM10 inh. ADAM17 QFRET peptide cleavage, EDANS fluorescence. inhibition, % at 6.95 µM. 2,100 compounds, 0.5% hits;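 active means mean triplicate inhibition above the solvent-only control wells' mean plus 3 SD, cut at about 12% in these data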;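 further: 0% = DMSO wells and 100% = marimastat wells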
ADAM10 ctr: ADAM10 inhibitors, counter-screen for ADAM17 exosite inhibitor project, biochemical, FRET, human ADAM10. shares compounds with ADAM17 inh. recombinant ADAM10, EDANS/DABCYL FRET peptide cleavage, 3 h. inhibition, % at 6.95 µM. 2,900 compounds, 47% hits. AID 743256, 2014;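 active means mean inhibition over the triplicate runs exceeds the activity threshold set in the earlier primary screen, cut at about 20% in these data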;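 further: 0% = DMSO wells and 100% = marimastat wells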
ADAM17 confirm: ADAM17 inhibitors, hit retest, confirmation, biochemical, QFRET peptide cleavage; shares compounds with ADAM17 inh; recombinant ADAM17, EDANS/DABCYL QFRET peptide cleavage; inhibition, % at 6.95 µM; 2,900 compounds, 65% hits; AID 743257, 2014;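 active means mean inhibition across replicates above the hit cutoff set in the primary screen, cut at about 8.5% in these data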;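 further: 0% = DMSO wells and 100% = marimastat wells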
* = called active by the depositor; i = inactive; x = no result given.

SMILES | ADAM10 inh | ADAM17 inh | GRIN3A LBD mod | FAS-TE inh | KLK7 zymogen act | ADAM10 confirm | ADAM17 counter | ADAM10 ctr | ADAM17 confirm
CCCn1c(SCC(=O)N2c3ccccc3Sc3ccccc32)nc2ccccc21 | 26* | 10* | 1 | 46 | 0 | 3 | 0 | 17 | 11*
CCN(CC)c1ccc(C=NNC(=O)Cc2cc(=O)[nH][nH]2)c(O)c1 | -11 | -2 | x | x | -5 | x | x | x | x
CCOC(=O)C1CCN(C(=O)c2ccc3c(Cl)c4c(nc3c2)CCCC4)CC1 | 1 | -3 | -28 | 43 | 1 | x | x | x | x
O=C(NNC(=O)c1cc(-c2cccc(Br)c2)nc2ccccc12)c1csc(N2CCOCC2)n1 | 22* | 7 | -3 | 18 | 0 | 9 | 3 | x | x
COc1cccc(C(O)c2nc(-c3ccc(F)cc3OC)cs2)c1 (stereo not given) | 30* | 11* | x | 8 | 0 | 3 | 1 | 11 | 8.8*
O=C(NCc1ccccc1)c1onc(CSc2ccccc2)c1C(=O)NCC1CC1 | 25* | 12* | -6 | 40 | 0 | 7 | 3 | 41* | 22*
Cc1ccc(NS(=O)(=O)c2cccc(C(=O)NCc3ccccn3)c2)cc1 | 6 | 4 | -1 | 0 | 1 | x | x | x | x
COc1cc(C(O)c2nc(/C=C/c3ccccc3)cs2)ccc1F (stereo not given) | 42* | 17* | x | 18 | 0 | 3 | 1 | 22* | 11*
O=S(=O)(c1ccc(Br)s1)N1CCC(c2nc3ccccc3o2)CC1 | -8 | 1 | x | x | 0 | x | x | x | x
CCN1CCN(C(=S)Nc2ccc3nc(N4CCN(CC)CC4)cc(C)c3c2)CC1 | i | -158 | -1 | -13 | 8 | x | x | x | x
CCCCOC(=O)c1ccc(NC(=O)c2c(Cl)ccc(Cl)c2OC)cc1 | 22* | 9.3* | -2 | 27 | 1 | 8 | 3 | 22* | 14*
Cc1ccc(S(=O)(=O)N(C)c2ccc(C(=O)Nc3cccc(C)n3)cc2)cc1 | 20* | 15* | 0 | 15 | 1 | 1 | 0 | 10 | 8
C#CCNC(=O)C[C@H]1C[C@@]2(C(=O)OC)C(=C[C@H](COCc3ccccc3)O[C@@H]2C)N(CCCCCCCC)C1=O | 2 | 2 | x | x | 1 | x | x | x | x
Cc1ccccc1N=C(NOCc1ccc(Cl)cc1Cl)c1nonc1N | 20* | 9.6* | -3 | 39 | 1 | 14 | 3 | 33* | 24*
COc1cccc(Cn2cc(COC(=O)N3CCCC3)nn2)c1 | -12 | -6 | x | x | 0 | x | x | x | x
Cc1cc(NC(=O)CS(=O)(=O)c2cn(Cc3cccc(Cl)c3)c3ccccc23)no1 | 20* | 11* | x | 12 | 1 | 0 | 0 | 11 | 7
N#C/C(=C\c1ccc(N2CCCC2)c([N+](=O)[O-])c1)c1nc2ccccc2[nH]1 | -20 | -6 | 3 | 14 | 0 | x | x | x | x
COC(=O)c1cc2c(C)nn(-c3ccccc3)c2s1 | -27 | -14 | 3 | 10 | -2 | x | x | x | x
CC(C)[C@H](NS(=O)(=O)c1ccccc1)C(=O)OCC(=O)Nc1ccccc1Sc1ccccc1 | 20* | 9.6* | -7 | 28 | 0 | 5 | 2 | 18 | 9.1*
COc1ccc(C(C)(C)C)cc1NC(=O)Nc1ccc2c(c1)OCO2 | 24* | 10* | 8 | 32 | 0 | 5 | 2 | 41* | 24*
Fc1ccc(C(CCNCc2cccs2)c2ccco2)cc1 (stereo not given) | -3 | 0 | 2 | 2 | 0 | x | x | x | x
C[C@@H]1CN([C@@H](C)CO)C(=O)c2cc(NC(=O)Nc3ccc(F)cc3)ccc2O[C@@H]1CN(C)Cc1ccc(Oc2ccccc2)cc1 | 24* | 11* | 12* | 22 | 0 | 19 | 7 | 48* | 23*
c1ccc(Cn2ccc3ccc(-c4ccc5ccn(Cc6cccc(-c7cccs7)c6)c5c4)cc32)cc1 | -26 | -14 | x | x | -1 | x | x | x | x
Cc1cccc(C(=O)Nc2cccc(NC(=O)c3ccccc3)c2)c1 | 26* | 10* | -5 | 10 | 0 | 3 | 0 | 16 | 11*
CC(C)(C)OC(=O)/C=C/[C@@H](CCCCl)Sc1ccc(C(C)(C)C)cc1 | 12 | 6 | x | x | 0 | x | x | x | x
SMILES | ADAM10 inh | ADAM17 inh | GRIN3A LBD mod | FAS-TE inh | KLK7 zymogen act | ADAM10 confirm | ADAM17 counter | ADAM10 ctr | ADAM17 confirm
C=C(C)CNC(=S)NNC(=O)c1ccncc1 | -6 | -6 | -4 | -7 | 0 | x | x | x | x
CN1OC[C@@H]2CN3C(=NCCc4ccccc4)Sc4ccccc4[C@@H]3C[C@@H]21 | -11 | -4 | x | x | 1 | x | x | x | x
CCOC(=O)N1CCN(c2c(-c3ccccc3)c3cc(Cl)ccc3[nH]c2=O)CC1 | 1 | -1 | -14 | 3 | 0 | x | x | x | x
O=C(/C=C/c1ccccc1)Nc1cccc(C(=O)NCc2ccccc2)c1 | -14 | -1 | x | x | 0 | x | x | x | x
C[C@@H]1CN([C@@H](C)CO)C(=O)CCCn2cc(nn2)CO[C@H]1CN(C)C(=O)NC1CCCCC1 | -4 | -2 | x | x | 0 | x | x | x | x
O=C(CSc1nnc(-c2ccccn2)n1Cc1ccco1)Nc1ccc(Oc2ccccc2)cc1 | 9 | 3 | x | x | 0 | x | x | x | x
CCc1nc2ccc(C(=O)NCc3ccc4c(c3)OCO4)cn2c1N(C)Cc1ccc(OC)cc1 | 30* | 19* | x | 15 | 1 | 4 | 1 | 24* | 15*

Screening data (PubChem BioAssay)
